Data on 40 compounds can be found in PubChem BioAssay (NCI).

About 83,000 compounds went through this panel and 20% of them were active in at least one assay; those are over-represented in the sample as a whole.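 Cells were grown in 96-well plates and exposed to the test compound at a single concentration for 48 hours; results are reported as percent growth, with values below 10 considered active.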 Calls of active or inactive are those of the source.

In the assay the test system is UO-31 renal. Kind of assay: NCI-60 one-dose screen, 48 h (100 = growth as untreated, 0 = no growth, -100 = all killed). The settings on record: 10 µM unless noted. As for the experimental part:
Growth inhibition of the UO-31 human tumor cell line is measured as a screen for anti-cancer activity. Cells are grown in 96 well plates and exposed to the test compound for 48 hours. Compounds are tested at a single concentration, which is 10^-5 M for most compounds. The reported endpoint is percent growth (GI% or GIPRCNT), where numbers from 0 - 100% represent growth inhibition, and numbers from -100% - 0 represent cell death. For example, a value of 40 represents 60% growth inhibition. A value of 0 means no net growth occurred over the course of the experiment. A value of -40 indicates 40% of cells at the beginning of the experiment died by the end of the experiment. A value of -100 means all cells are dead at the end of the experiment.
NCI-60 Human Tumor Cell Lines Screen was performed using the standard one-dose NCI protocol, which is described in more detail at https://dtp.cancer.gov/discovery_development/nci-60/default.htm.
Compounds with GIPRCNT values below 10 were considered active. Activity score was based on GIPRCNT using the following formula: […]
Score is 0 for GIPRCNT values of 100 or above, 50 for GIPRCNT values of 0, and 100 for GIPRCNT values of -100.
For `C#CCn1cccc1CNc1ccc(OC)cc1`, the growth was -95.4% (active).

As for `Cc1ccc(NC(=O)c2ccc(CN3CCN(C)CC3)cc2)cc1Oc1ccc(-c2[nH]nc3ncnc(N)c23)cc1`, the growth is 85.3% (inactive).

As to `O=C(Nc1cccc(C(F)(F)F)c1)c1cc(-c2ccc(F)cc2F)ccc1O`, the growth was -14.3% (active).

For the compound `Cc1cccc2c3c(sc12)C(c1ccc(F)cc1)C(C#N)=C(/N=C/c1ccc(Cl)cc1)O3` (stereo not given), the growth was 34.6% (inactive).

As to `N#Cc1ccccc1Cn1c2nc(=N)c3ccccc3c-2nc2ccccc21`, the growth is 51.3% (inactive).

For `CCOC(=O)c1c(Nc2ccccc2)nn2c(-c3ccc(Cl)cc3)ccnc12`, the growth is 64.8% (inactive).

Turning to `COc1c(N2CC3CCCNC3C2)c(F)cc2c(=O)c(C(=O)N/N=C/c3ccc(F)cc3)cn(C3CC3)c12` (stereo not given), the growth is 80.7% (inactive).

As to `NC(=O)c1c(NC(=O)c2ccc(F)cc2F)sc2c1CCC(=O)C2`, the growth was 29.3% (inactive).

Regarding `CCCCCc1ccc(S(=O)(=O)Nc2cc(-c3csc(NC(=O)CN4CCN(C)CC4)n3)ccc2N2CCN(C)CC2)cc1`, the growth is -94.2% (active).

On to `N#Cc1cn(Cc2ccc(Cl)cc2Cl)c(C(=O)c2ccc(Br)cc2)c1N`, for which the growth is 81.6% (inactive).

For the compound `N#Cc1c(-c2cccs2)cc(-c2cnccn2)nc1SCC(=O)c1ccc(F)cc1`, the growth was 54.7% (inactive).

As to `O=C1Nc2ccccc2/C1=C/c1ccc(COCC2CO2)n1-c1ccc(O)cc1` (stereo not given), the growth was 89.7% (inactive).

In the case of `O=C(NNc1nc2cc(F)ccc2n2c(CN3CCCC3)ccc12)c1cnccn1`, the growth was 18.7% (inactive).

Regarding `CNC(=O)c1cc(Oc2ccc3nc(NC(=O)c4ccc(N5CCOCC5)c(C(F)(F)F)c4)sc3c2)ccn1`, the growth is 54.7% (inactive).

On to `N#Cc1c(NC(=O)c2cccc(C(F)(F)F)c2F)sc2c1CCC(=O)C2`, for which the growth is -99.7% (active).

Consider `c1ccc(C(c2nc3ncncc3[nH]2)N2CSc3nc4ncncc4n3C2)cc1` (stereo not given), for which the growth is 70.9% (inactive).

For `Cc1occc1-c1nc2s/c(=C/c3ccc(-c4cc(C(F)(F)F)ccc4Cl)o3)c(=O)n2n1`, the growth was 87.4% (inactive).

In the case of `C=CCn1c(SCC(=O)Nc2ccc(C(=O)/C=C/c3ccc(Br)cc3)cc2)nnc1-c1c[nH]c2ccccc12`, the growth is 59.7% (inactive).

`O=C(CNc1nc(-c2cccc([N+](=O)[O-])c2)cs1)Nc1cccc(Cl)c1`: the growth is 80.5% (inactive).

Regarding `COc1cc(-c2nn(C(C)(C)C)cc2-c2ccnc(NCCCNS(=O)(=O)c3ccc(F)cc3)n2)ccc1Cl`, the growth is 42.3% (inactive).

For `C/C(=N\O)[C@H]1C[C@]23CC[C@]4(C)[C@H](CC[C@@H]5[C@@]6(C)CC/C(=N/O)C(C)(C)[C@@H]6CC[C@]54C)[C@H]2[C@H](C)C1(C)OC3`, the growth is 67% (inactive).

In the case of `CN1CCN(c2ccc(/C=N/Nc3nc4ccccc4c(=O)n3-c3ccccc3)cc2)CC1`, the growth is 95.5% (inactive).

In the case of `Nc1nc(Nc2ccccc2SSc2ccccc2Nc2nc(N)nc(-c3ccc4ccccc4c3)n2)nc(-c2ccc3ccccc3c2)n1`, the growth was -19.1% (active).

On to `CCCCCc1ccc(S(=O)(=O)Nc2cccc(-c3csc(NC(=O)CCCCCN4CCN(C)CC4)n3)c2)cc1`, for which the growth is 75.9% (inactive).

In the case of `O=C(CN1CCN(c2cc(=O)n(-c3ccccc3)c3ccccc23)CC1)Nc1nc(-c2ccccc2)cs1`, the growth is 41.6% (inactive).

In the case of `CC(Nc1c(C#N)cnc2ccc(-c3cnc(N)nc3)cc12)c1ccccc1` (stereo not given), the growth was 7.41% (active).

Take `CN1CCN(c2nc(-c3csc(-c4ccccc4)n3)cc3ccccc23)CC1`: the growth is 43.6% (inactive).

Consider `CC1(C)[C@@H](O)CC[C@]2(C)[C@H]3CC[C@@H]4[C@H]5[C@H](C(=O)/C=C\c6ccncc6)CC[C@]5(O)CC[C@@]4(C)[C@]3(C)CC[C@@H]12`, for which the growth is 53.1% (inactive).

With `CCN1CCN(Cc2ccc(C(=O)Nc3ccc(C)c(Oc4ccc(-c5[nH]nc6ncnc(N)c56)cc4)c3)cc2C(F)(F)F)CC1`, the growth is 84.4% (inactive).

Take `O=C(Nc1ccc(Br)cc1)Nc1nc2ccc([N+](=O)[O-])cc2s1`: the growth is 5.94% (active).

With `CC(=O)Nc1cccc(Nc2nc(N[C@@H](C)c3ccccc3)c3ccccc3n2)c1`, the growth is 19.2% (inactive).

With `CN1CCN(c2ccc(/C=N/n3cnc4oc(-c5ccccc5)cc4c3=N)cc2)CC1`, the growth is 63.7% (inactive).

Turning to `COc1cccc2cc(-c3cc4ccccc4[nH]3)/c(=N\NC(=O)c3ccc(Cl)cc3)oc12`, the growth was 28% (inactive).

With `NS(=O)(=O)c1ccc(-n2cc(CN3CCCCC3)nn2)cc1`, the growth was 82.2% (inactive).

Turning to `CCCCCc1ccc(S(=O)(=O)Nc2cccc(-c3csc(NCCN4CCN(C)CC4)n3)c2)cc1`, the growth is 73.4% (inactive).

With `C[C@@H](Nc1ncnc2ccc(-c3cnc(Cl)c(NS(C)(=O)=O)c3)cc12)c1ccccc1`, the growth is 26.9% (inactive).

As for `CCOC(=O)c1c(Nc2ccccc2)nn2c(-c3cccs3)ccnc12`, the growth was 82.6% (inactive).

As for `CCc1cccc(NC(=O)CNc2cc(S(=O)(=O)N(C)C)cc(C)c2C)c1`, the growth is 48.5% (inactive).

As for `COc1ccc(-n2c(SCc3nnc(NC(=O)c4ccc(Br)cc4)s3)nc3cc(OC)c(OC)cc3c2=O)cc1`, the growth was 84.2% (inactive).

Turning to `Cc1cc(-c2ccc(Cl)cc2)n(Cc2nnc(SCC(=O)Nc3ccc(S(N)(=O)=O)cc3)n2-c2ccc([N+](=O)[O-])cc2)n1`, the growth was 64% (inactive).
